Here are results for five compounds from PubChem BioAssay (EPA / NIEHS).

Molecules are shown by their SMILES. Results filed as inconclusive are left out. Activity calls are given as the source filed them. The calls were made as follows, unless noted: active = hit-call score of the fitted dose curve at least 0.9, where 1 is the maximum; inactive = score below 0.9.

Experiment [1] deals with Paired box protein Pax-6 (Homo sapiens) (UniProt P26367). Kind of experiment: ATG_Pax6_CIS: Attagene CIS-FACTORIAL HepG2 Assay for human Paired Box 6 (PAX6) (AID 2282956). To be noted: HepG2 CIS-FACTORIAL PAX6 reporter transcription, RNA readout; actives raise or lower the signal. The method in brief: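 Transient MRTU transfection of HepG2 → compound exposure 24 h → TriZol RNA, oligo(dT) RT → PCR, 6-FAM primer extension, HpaI cut → capillary electrophoresis; activity fitted both directions against DMSO.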
Chain of Paired box protein Pax-6 (Homo sapiens) (P26367 whole entry, looked up): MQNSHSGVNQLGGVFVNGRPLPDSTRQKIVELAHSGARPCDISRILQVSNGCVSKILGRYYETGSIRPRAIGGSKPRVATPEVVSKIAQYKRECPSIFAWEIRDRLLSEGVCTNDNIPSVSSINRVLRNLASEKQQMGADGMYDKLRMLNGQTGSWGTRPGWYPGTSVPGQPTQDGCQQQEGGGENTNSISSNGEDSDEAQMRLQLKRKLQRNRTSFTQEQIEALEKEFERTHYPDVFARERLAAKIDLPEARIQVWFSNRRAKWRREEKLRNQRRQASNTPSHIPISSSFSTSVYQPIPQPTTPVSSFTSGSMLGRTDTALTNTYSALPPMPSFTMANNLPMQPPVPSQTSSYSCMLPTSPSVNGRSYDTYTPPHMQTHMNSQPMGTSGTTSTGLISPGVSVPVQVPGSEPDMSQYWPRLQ

A short description of experiment [2]: ATG_PXRE_CIS: Attagene CIS-FACTORIAL HepG2 Assay for human Pregnane X Receptor Element (PXRE) (AID 2282957). To be noted: HepG2 Attagene CIS-FACTORIAL PXRE reporter, mRNA; actives raise or lower the signal. The method in brief:
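Transfect HepG2 with MRTUs (cis promoter elements); dose chemical, incubate 24 h; isolate RNA, RT with oligo(dT), PCR, 6-FAM label, HpaI cut, CE. Gain/loss fit vs DMSO.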

A short description of experiment [3]: ATG_RORE_CIS: Attagene CIS-FACTORIAL HepG2 Assay for human RAR-related Orphan Receptor Element (RORE) (AID 2282959). Particulars: HepG2 Attagene cis-factorial RORE reporter, mRNA; actives raise or lower the signal. The method in brief: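 Transfect HepG2 with MRTUs; treat 24 h; extract RNA; RT with oligo(dT); PCR with reporter-specific primers; 6-FAM primer extension; HpaI digest 2 h at 37 C; capillary electrophoresis. Fit vs DMSO, bidirectional.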

Experiment [4] can be described thus: ATG_Sox_CIS: Attagene CIS-FACTORIAL HepG2 Assay for human SRY-box transcription factor (SOX) (AID 2282960). Particulars: HepG2 Attagene cis-factorial SOX reporter, mRNA; actives raise or lower the signal. A digest of the protocol: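 Fluorescence-labelled cDNA fragments from reporter transcripts, sized by CE, give the signal. Cells: HepG2, transiently transfected with cis-regulated reporter units. Exposure 24 h; DMSO negative control; bidirectional curve fitting.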

For experiment [5], the target named is Transcription factor Sp1 (Homo sapiens) (UniProt P08047). Kind of experiment: ATG_Sp1_CIS: Attagene CIS-FACTORIAL HepG2 Assay for human Specificity Protein 1 (Sp1) (AID 2282961). To be noted: HepG2 Sp1 cis-reporter transcription, actives raise or lower the signal. A digest of the protocol:
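Chemicals are dosed onto HepG2 cells transfected with multiple cis-promoter reporter constructs, and after 24 h reporter RNA is reverse-transcribed, PCR-amplified and resolved by capillary electrophoresis for fluorescence quantitation; activity is scored up or down against DMSO.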

Experiment [6] is described as follows: ATG_SREBP_CIS: Attagene CIS-FACTORIAL HepG2 Assay for human Sterol Regulatory Element Binding (SREBP) (AID 2282962). Particulars: HepG2 Attagene cis-factorial SREBP reporter, mRNA; actives raise or lower the signal. A digest of the protocol: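 Transfected HepG2 (cis-regulated reporter library, endogenous TFs) → compound 24 h → total RNA → oligo(dT) RT → reporter-specific PCR → FAM primer extension, HpaI cut → CE fluorescence. Fit bidirectional vs DMSO.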

Experiment [7] addresses Signal transducer and activator of transcription 3 (Homo sapiens) (UniProt P40763). Kind of experiment: ATG_STAT3_CIS: Attagene CIS-FACTORIAL HepG2 Assay for human Signal Transducer and Activator of Transcription 3 (STAT3) (AID 2282963). Particulars: HepG2, Attagene cis-factorial STAT3 reporter transcription; actives raise or lower the signal. The method in brief: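 Values derive from bidirectional fits relative to DMSO of reporter mRNA levels, measured by RT-PCR with capillary electrophoresis, in HepG2 cells carrying transiently transfected cis-regulated reporter units and exposed 24 h.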

A short description of experiment [8]: ATG_TA_CIS: Attagene CIS-FACTORIAL HepG2 Assay for human TA Basal Promoter (AID 2282964). To be noted: HepG2 Attagene CIS-factorial TA basal promoter reporter; actives raise or lower the signal. The method in brief:
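Read-out: fluorescent reporter-transcript fragments resolved by capillary electrophoresis after RT-PCR and HpaI digestion. Source: HepG2 cells carrying transiently transfected multi-reporter cis constructs, treated 24 h. Endpoint fitted bidirectionally relative to DMSO.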

A short description of experiment [9]: ATG_TCF_b_cat_CIS: Attagene CIS-FACTORIAL HepG2 Assay for human T-Cell-Factor with beta-catenin (TCF/b-cat) (AID 2282965). To be noted: HepG2 TCF/beta-catenin cis-reporter transcription, actives raise or lower the signal. A digest of the protocol:
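HepG2, transient MRTU transfection, cis-element-driven reporters (endogenous TFs). 24 h compound exposure. Readout: reporter mRNA by RT-PCR + 6-FAM primer extension, HpaI digest, capillary electrophoresis. Gain/loss fit vs DMSO baseline.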

A short description of experiment [10]: ATG_TAL_CIS: Attagene CIS-FACTORIAL HepG2 Assay for human TAL Basal Promoter (AID 2282966).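 Also: background control endpoint measuring basal TAL promoter reporter mRNA not a specific factor.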 To be noted: HepG2 Attagene cis-factorial TAL promoter reporter; actives raise or lower the signal. A digest of the protocol:
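Fluorescence of labelled reporter cDNA fragments, resolved by capillary electrophoresis, gave the readout. Human HepG2 liver cells carried transiently transfected cis-element reporter units and were treated for 24 hours; activity was fitted bidirectionally against DMSO.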

Experiment [11] can be described thus: ATG_TGFb_CIS: Attagene CIS-FACTORIAL HepG2 Assay for human Transforming Growth Factor (TGF) (AID 2282967). Particulars: HepG2 Attagene CIS TGFb reporter, mRNA transcription; actives raise or lower the signal. A digest of the protocol: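 Transient MRTU transfection of HepG2 (FuGene 6). Dose 24 h. TriZol RNA, oligo(dT) RT, PCR, 6-FAM primer extension, HpaI cut, CE. Bidirectional fit, DMSO = baseline.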

A short description of experiment [12]: ATG_VDRE_CIS: Attagene CIS-FACTORIAL HepG2 Assay for human Vitamin D Receptor Element (VDRE) (AID 2282968). To be noted: HepG2 VDRE cis-reporter transcription, actives raise or lower the signal. A digest of the protocol: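 Cell-based multiplexed reporter format in human liver HepG2 cells, 24 h post-dose. Fluorescence from capillary electrophoresis of reporter cDNA gives the signal, with DMSO as negative control and baseline.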

Experiment [13] concerns the target Estrogen receptor (Homo sapiens) (UniProt P03372). Put plainly: ATG_ERa_TRANS: Attagene TRANS-FACTORIAL HepG2 Assay for human Estrogen Receptor alpha (ERa) (AID 2282970; active = hit-call score of the fitted dose curve at least 0.9, where 1 is the maximum). Particulars: HepG2 Attagene TRANS ERa GAL4 reporter, mRNA. A digest of the protocol:
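Human liver HepG2, transient transfection of multiple GAL4-UAS reporter units; TRANS format (exogenous NR-Gal4 chimera). 24 h dosing. Readout: reporter mRNA, RT-PCR, 6-FAM primer extension, HpaI digest, capillary electrophoresis. Positive direction vs DMSO.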

The target of experiment [14] is X-box-binding protein 1 (Homo sapiens) (UniProt P17861). Put plainly: ATG_Xbp1_CIS: Attagene CIS-FACTORIAL HepG2 Assay for human X-box Binding Protein 1 (XBP1) (AID 2282972). To be noted: HepG2 XBP1 cis-element reporter, Attagene multiplex; actives raise or lower the signal. The method in brief:
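HepG2, transient MRTU transfection (cis-promoter driven), 24 h compound exposure. Total RNA → oligo(dT) RT → PCR → 6-FAM labeling → HpaI cut → CE. Bidirectional fit vs DMSO.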

A short description of experiment [15]: ATG_GAL4_TRANS: Attagene TRANS-FACTORIAL HepG2 Assay for GAL4 (Internal Marker) (AID 2282976; active = hit-call score of the fitted dose curve at least 0.9, where 1 is the maximum). Particulars: HepG2 Attagene TRANS GAL4 internal marker reporter. A digest of the protocol: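 First, HepG2 cells were transfected with reporter units under GAL4-UAS control. Next, they were treated with chemical for 24 h. Finally, RNA was reverse-transcribed, PCR-amplified, FAM-labelled and resolved by capillary electrophoresis, with induction scored against DMSO.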

The nature of experiment [16]: ATG_PPRE_CIS: Attagene CIS-FACTORIAL HepG2 Assay for human Peroxisome Proliferator-activated Response Element (PPRE) (AID 2282958). To be noted: HepG2 PPRE cis-element reporter, Attagene transcription factor profiling; actives raise or lower the signal. A digest of the protocol: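 DMSO served as negative control and baseline for bidirectional curve fitting. Signal came from PPRE-regulated reporter mRNA in HepG2 cells, measured 24 h post-dosing by RT-PCR, 6-FAM primer extension and capillary electrophoresis.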

Experiment [17] is described as follows: ATG_M_19_TRANS: Attagene TRANS-FACTORIAL HepG2 Assay for M19 Transcription Factor (Internal Marker) (AID 2282974; active = hit-call score of the fitted dose curve at least 0.9, where 1 is the maximum). Particulars: HepG2 Attagene TRANS-FACTORIAL M19 internal marker reporter. The method in brief: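 Multiplexed TRANS format: HepG2 liver cells bearing transient GAL4-UAS reporter units, chemical treatment 24 h, reporter transcripts quantified by RT-PCR plus capillary electrophoresis. DMSO defines baseline.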

The target of experiment [18] is Steroid hormone receptor ERR1 (Homo sapiens) (UniProt P11474). Put plainly: ATG_ERRa_TRANS: Attagene TRANS-FACTORIAL HepG2 Assay for human Estrogen-Related Receptor alpha (ERRa) (AID 2282971; active = hit-call score of the fitted dose curve at least 0.9, where 1 is the maximum). Particulars: HepG2 Attagene TRANS reporter, ERRa transactivation. The method in brief: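 Reporter transcript induction was quantified by RT-PCR and capillary electrophoresis of FAM-labelled, HpaI-cut products after 24 h treatment of HepG2 cells carrying transiently transfected GAL4-UAS reporter units and an exogenous ERRa-Gal4 fusion; activity scored as increase over DMSO.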
Chain of Steroid hormone receptor ERR1 (Homo sapiens) (P11474 whole entry, looked up, the tested form may be a part): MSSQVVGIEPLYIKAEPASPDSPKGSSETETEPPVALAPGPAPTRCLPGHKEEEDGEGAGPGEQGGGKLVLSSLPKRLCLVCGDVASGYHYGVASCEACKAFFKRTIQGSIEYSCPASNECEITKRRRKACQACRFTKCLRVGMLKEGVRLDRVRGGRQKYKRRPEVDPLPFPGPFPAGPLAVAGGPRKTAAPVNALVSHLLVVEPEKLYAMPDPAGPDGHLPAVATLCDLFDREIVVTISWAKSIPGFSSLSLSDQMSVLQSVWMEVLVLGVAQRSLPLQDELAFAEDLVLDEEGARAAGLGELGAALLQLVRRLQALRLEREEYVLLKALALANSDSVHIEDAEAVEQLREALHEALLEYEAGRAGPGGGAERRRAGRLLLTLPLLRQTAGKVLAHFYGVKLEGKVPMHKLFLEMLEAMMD

Chain of Signal transducer and activator of transcription 3 (Homo sapiens) (P40763 whole entry, looked up): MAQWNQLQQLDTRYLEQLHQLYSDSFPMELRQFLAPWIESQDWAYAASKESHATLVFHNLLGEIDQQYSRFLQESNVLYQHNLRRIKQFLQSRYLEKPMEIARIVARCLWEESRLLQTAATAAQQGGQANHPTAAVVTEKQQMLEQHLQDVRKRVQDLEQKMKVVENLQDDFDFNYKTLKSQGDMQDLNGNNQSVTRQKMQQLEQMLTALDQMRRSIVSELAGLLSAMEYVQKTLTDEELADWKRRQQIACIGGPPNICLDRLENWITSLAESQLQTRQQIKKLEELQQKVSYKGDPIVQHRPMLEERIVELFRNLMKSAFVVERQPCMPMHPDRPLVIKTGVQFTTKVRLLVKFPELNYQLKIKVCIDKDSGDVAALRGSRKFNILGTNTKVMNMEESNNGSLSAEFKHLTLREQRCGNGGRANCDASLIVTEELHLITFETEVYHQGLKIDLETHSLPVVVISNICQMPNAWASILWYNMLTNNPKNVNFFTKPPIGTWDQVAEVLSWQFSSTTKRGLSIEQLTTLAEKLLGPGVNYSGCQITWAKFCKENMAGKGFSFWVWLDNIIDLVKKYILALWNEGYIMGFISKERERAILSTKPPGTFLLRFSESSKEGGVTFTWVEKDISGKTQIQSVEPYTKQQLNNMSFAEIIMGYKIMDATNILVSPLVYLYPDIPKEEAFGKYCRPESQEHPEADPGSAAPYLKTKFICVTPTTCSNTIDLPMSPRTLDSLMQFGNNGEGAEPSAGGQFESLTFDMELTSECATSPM
Chain of X-box-binding protein 1 (Homo sapiens) (P17861 whole entry, looked up): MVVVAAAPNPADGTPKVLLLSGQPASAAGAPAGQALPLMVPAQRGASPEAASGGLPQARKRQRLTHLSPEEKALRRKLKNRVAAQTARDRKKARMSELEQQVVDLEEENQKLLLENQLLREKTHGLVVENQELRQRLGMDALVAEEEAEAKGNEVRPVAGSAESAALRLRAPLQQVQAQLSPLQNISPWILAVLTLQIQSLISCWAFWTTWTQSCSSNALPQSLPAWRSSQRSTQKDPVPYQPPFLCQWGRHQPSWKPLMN
Chain of Transcription factor Sp1 (Homo sapiens) (P08047 whole entry, looked up): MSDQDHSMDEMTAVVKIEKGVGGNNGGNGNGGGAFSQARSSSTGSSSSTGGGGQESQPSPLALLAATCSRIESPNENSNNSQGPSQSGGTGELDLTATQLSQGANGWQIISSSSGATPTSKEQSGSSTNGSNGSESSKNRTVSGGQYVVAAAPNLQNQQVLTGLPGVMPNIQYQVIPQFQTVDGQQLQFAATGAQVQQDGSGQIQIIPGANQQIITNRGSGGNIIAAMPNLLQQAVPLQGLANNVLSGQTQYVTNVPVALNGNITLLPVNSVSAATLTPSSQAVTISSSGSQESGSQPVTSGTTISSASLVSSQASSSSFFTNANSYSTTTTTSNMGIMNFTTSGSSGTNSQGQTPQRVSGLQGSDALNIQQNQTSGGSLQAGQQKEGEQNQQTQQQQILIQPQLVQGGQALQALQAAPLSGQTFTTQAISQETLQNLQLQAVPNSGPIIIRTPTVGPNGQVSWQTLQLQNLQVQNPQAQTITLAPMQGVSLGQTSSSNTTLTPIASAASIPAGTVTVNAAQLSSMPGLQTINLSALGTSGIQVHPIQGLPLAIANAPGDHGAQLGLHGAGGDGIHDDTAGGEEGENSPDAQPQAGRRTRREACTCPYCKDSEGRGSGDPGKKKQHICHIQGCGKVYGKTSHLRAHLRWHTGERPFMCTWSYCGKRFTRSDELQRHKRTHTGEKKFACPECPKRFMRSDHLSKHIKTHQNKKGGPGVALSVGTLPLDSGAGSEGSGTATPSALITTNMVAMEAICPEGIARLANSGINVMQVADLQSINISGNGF
Chain of Estrogen receptor (Homo sapiens) (P03372 whole entry, looked up, the tested form may be a part): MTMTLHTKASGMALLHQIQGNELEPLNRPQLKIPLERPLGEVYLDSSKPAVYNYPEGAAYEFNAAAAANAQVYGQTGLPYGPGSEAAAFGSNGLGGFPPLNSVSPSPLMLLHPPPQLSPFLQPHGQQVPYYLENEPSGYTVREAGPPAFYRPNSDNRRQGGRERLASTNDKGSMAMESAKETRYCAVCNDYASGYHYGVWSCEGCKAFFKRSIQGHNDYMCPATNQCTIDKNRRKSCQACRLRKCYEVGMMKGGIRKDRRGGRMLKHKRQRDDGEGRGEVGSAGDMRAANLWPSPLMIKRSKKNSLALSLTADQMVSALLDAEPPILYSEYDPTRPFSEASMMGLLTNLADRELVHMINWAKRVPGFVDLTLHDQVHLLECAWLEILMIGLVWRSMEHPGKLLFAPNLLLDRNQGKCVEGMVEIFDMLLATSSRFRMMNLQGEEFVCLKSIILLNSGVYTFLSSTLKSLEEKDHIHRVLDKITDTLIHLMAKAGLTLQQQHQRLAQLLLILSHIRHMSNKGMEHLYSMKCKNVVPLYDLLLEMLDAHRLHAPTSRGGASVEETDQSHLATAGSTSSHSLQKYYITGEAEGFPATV

For the compound `Cc1cc(C)c(C(=O)O)c(C)c1`, the call in experiment [1], in [2], in [3], in experiment [4], in experiment [5] and in experiment [6] was inactive. Moreover, the result in experiment [7], in experiment [8], in [9], in experiment [10], in experiment [11] and in experiment [12] was inactive. In addition, the compound was classed as inactive in experiment [13], in experiment [14] and in [15].

Take `CC1(C)O[C@@H]2C[C@H]3[C@@H]4C[C@H](F)C5=CC(=O)C=C[C@]5(C)[C@@]4(F)[C@@H](O)C[C@]3(C)[C@]2(C(=O)CO)O1`: the outcome in [1], in experiment [16], in experiment [4], in experiment [5], in experiment [6] and in experiment [7] was inactive. Also, the compound was classed as inactive in experiment [8], in [9], in [10], in [11] and in [12]. In addition, the AC50 (in general, the concentration at which the activity in the assay is half-maximal) in [2] was 6.12 µM (active); in [13] it was 9.67 µM (active).

For the compound `O=C(O)CC(C(=O)O)C(CC(=O)O)C(=O)O` (stereo unspecified), the compound was called inactive in experiment [1], in [2], in experiment [16], in experiment [4], in experiment [5] and in experiment [6]. Besides, the result in experiment [7], in experiment [8], in experiment [9], in experiment [10], in [11] and in experiment [14] was inactive. In [17], the call was inactive.

For `CC(=O)[C@@]1(O)CC[C@H]2[C@@H]3C[C@H](C)C4=CC(=O)C=C[C@]4(C)[C@@]3(F)[C@@H](O)C[C@@]21C`, the compound was classed as inactive in experiment [1], in [2], in [16], in experiment [4], in experiment [5] and in experiment [6]. Moreover, the compound was classed as inactive in experiment [7], in experiment [8], in experiment [9], in experiment [10], in [11] and in [12]. The call in experiment [18], in [14] and in experiment [17] was inactive.

As to `COc1ccc(NC(C)=O)cc1N`, the call in experiment [1], in [2], in experiment [16], in experiment [4], in experiment [5] and in experiment [7] was inactive. Also, the call in [8], in experiment [9], in experiment [10] and in experiment [11] was inactive.
